NPC1 promoter act: qHTS Assay for NPC1 Promoter Activators; Potency, µM (highest dose often 9.22 µM), without a hit: top-dose activation, actives largely listed as activators; Huh7 NPC1 promoter luciferase reporter, 24 h; 320,000 compounds, 2.4% hits; also: % of control where 0% means no effect; nearly all actives have a fitted effect of over 60% in size
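Cells: Huh7 expressing luciferase under the NPC1 promoter, 1500/well. Seeded 2 h, compound added, incubated 24 h at 37 °C. Luciferase reagent, 10 min ambient, then luminescence.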
FLuc modulator: qHTS profiling assay for firefly luciferase inhibitor/activator using purifed enzyme and Km concentrations of substrates (counterscreen for miR-21 project). purified FLuc, Km substrates, luminescence inhibition. Potency, µM (top dose mostly 57.5 µM), inactives show top-dose activity change, negative = inhibition, hits mostly inhibitors. 360,000 compounds, 6.9% hits. AID 588342, 2011;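 also: plate controls were vehicle for no effect and reference inhibitor for full effect; nearly all actives have a fitted effect of over 55% in size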
Target sequence (P08659 whole entry, looked up): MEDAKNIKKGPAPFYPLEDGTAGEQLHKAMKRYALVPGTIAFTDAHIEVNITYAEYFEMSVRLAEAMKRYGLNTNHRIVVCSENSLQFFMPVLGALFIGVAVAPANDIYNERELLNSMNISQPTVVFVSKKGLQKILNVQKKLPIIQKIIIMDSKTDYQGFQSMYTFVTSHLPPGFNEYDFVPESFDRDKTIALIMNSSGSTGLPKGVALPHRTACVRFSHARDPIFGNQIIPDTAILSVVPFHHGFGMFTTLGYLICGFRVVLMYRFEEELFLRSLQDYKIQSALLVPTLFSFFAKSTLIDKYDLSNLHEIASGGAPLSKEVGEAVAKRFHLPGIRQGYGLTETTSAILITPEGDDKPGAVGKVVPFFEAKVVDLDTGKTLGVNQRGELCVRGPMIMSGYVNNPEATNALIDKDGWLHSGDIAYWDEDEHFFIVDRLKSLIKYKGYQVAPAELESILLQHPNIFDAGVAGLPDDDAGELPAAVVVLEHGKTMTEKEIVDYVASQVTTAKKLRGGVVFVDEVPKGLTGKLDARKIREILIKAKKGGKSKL
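Purified P. pyralis luciferase, 10 nM final, with Km-level 10 uM D-luciferin and 10 uM ATP in 50 mM Tris acetate pH 7.5, 10 mM Mg acetate, 0.01% Tween-20, 0.05% BSA; 6-point qHTS titration about 60 µM downward; luminescence read.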
SMN2 splice up: qHTS Assay for Enhancers of SMN2 Splice Variant Expression; HEK293 SMN2-luciferase splicing reporter, luminescence, 30-36 h; Potency, µM (highest dose often 46.1 µM), for the others: at the top dose activity change, positive = activation, most hits filed as activators; 210,000 compounds, 2.8% hits; AID 1458, 2008; also: % of control where 0% means no effect; nearly all actives have a fitted effect of over 55% in size
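HEK293 cells carry an SMN2 minigene-luciferase reporter in which exon 7 inclusion puts luciferase in frame. Cells were seeded at 2000 cells/well, attached for 10-12 hours, then exposed to compounds for 30-36 hours at 37C before ONE-Glo luminescence.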
ELG1 genotox: qHTS screen for small molecules that induce genotoxicity in human embryonic kidney (HEK293T) cells expressing luciferase-tagged ELG1; HEK293T ELG1-luciferase reporter, luminescence, 16 h; Potency, µM (series often up to 46 µM), for the others: at the top dose activity change, positive = activation, hits mostly activators; 330,000 compounds, 1.3% hits; also: % of control where 0% means no effect; nearly all actives have a fitted effect of over 60% in size
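Cells (2,000/well) expressing the ELG1-luciferase fusion are dosed by pin tool and kept 16 hr at 37 °C, 5% CO2. Signal comes from ONE-Glo luciferase reagent after 30 min at room temperature.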
Luc counter: Counterscreen for Luciferase (Kinase-Glo TM) Inhibition; AID 1379, 2008; Kinase-Glo luciferase, ATP luminescence, 8 min; 200,000 compounds, 0.28% hits; Potency, µM (titrated, usually from 38.3 µM), for inactives: at the highest dose activity change, negative = inhibition, usual class: inhibitors; also: % is scaled to controls: 0 for no effect and ±100 for the full control effect; nearly all actives have a fitted effect of over 60% in size
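Compounds were added to a substrate mix at pH 7.2 (50 mM imidazole, 10 uM ATP, within the enzyme's linear range), followed by Kinase-Glo detection reagent; luminescence was measured after 8 minutes at ambient temperature.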
Rab9 promoter act: qHTS Assay for Rab9 Promoter Activators. 320,000 compounds, 2.8% hits. Huh7 Rab9 promoter-luciferase reporter, luminescence, 24 h. AID 485297, 2010. Potency, µM (highest dose often 9.22 µM), inactives show at the top dose activation, negative = inhibition, hits mostly activators; also: % of control where 0% means no effect; nearly all actives have a fitted effect of over 60% in size
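Luminescence read-out: Huh7 cells stably expressing Rab9-luciferase, treated 24 h with compound at 37 °C, then lysed with luciferase reagent for 10 min at ambient before reading.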
Numbers without * were called inactive; ? = inconclusive; nt = no result shown; ! = not active in a repeat; [ ] = remark or other dose. A selection: hits, their analogues and other compounds. The true share with any hit is near 7.4%. Calls follow the shape of the dose curve; as a rule, active = well fitted curve in the direction sought with a large enough effect; inconclusive = small, poorly fitted or top-dose-only effect, or another doubt; inactive = no such curve, though single readings can be large; an effect the other way counts as inactive or inconclusive. Potency is read from the fitted curve at half-maximal effect.

SMILES	NPC1 promoter act	FLuc modulator	SMN2 splice up	ELG1 genotox	Luc counter	Rab9 promoter act
CCNc1ncc2nc(CCc3ccccc3)c(=O)n(CCOC)c2n1	nt	nt	-5%	nt	2%	nt
O=c1[nH]c(COc2ccc(Cl)cc2Br)nc2ccccc12	2.8µM*	6µM*	nt	?	nt	2.8µM*
Cc1c(CC(=O)N[C@@H](C)C(=O)O)c(=O)oc2cc3oc4c(c3cc12)CCCC4	0%	17µM*	nt	-3%	nt	1%
O=C(NCCCCc1ccccc1)c1ccccc1F	25%	?	nt	5%	nt	17%
COc1ccc(C2CC(=O)c3cc(-c4nc(-c5ccc(Cl)cc5)c(C)s4)c(=O)[nH]c3C2)cc1 (stereo unspecified)	nt	-3%	-15%	nt	nt	nt
CCOc1ccc(CCNC(c2nnc(-c3ccccc3)o2)c2ccccc2Cl)cc1OCC (stereo unspecified)	nt	6%	53%	nt	nt	nt
CCCCNC(=S)NNC(=O)c1csc(C(C)C)c1	-2%	-18%	19%	7%	0%	?
Cc1ccc(S(=O)(=O)n2c(C)nc3ccccc32)cc1	-6%	2%	nt	2%	nt	3%
Cc1ccc(C(=O)Cn2nc(C(=O)O)c3ccccc3c2=O)cc1C	4%	6.7µM*	nt	1%	nt	13%
CCOC(=O)CSc1nc(-c2ccccc2)cc(C(F)(F)F)c1C#N	nt	0%	4%	nt	nt	nt
Cc1ccc(OCc2nc(-c3ccccc3)no2)cc1	?	7.6µM*	nt	?	nt	4µM*
CCOc1ccc(C(=O)NC(C)CCc2ccccc2)cc1 (stereo unspecified)	5%	0%	nt	1%	nt	7%
O=C(NCCNC(=O)c1ccccc1)c1ccccc1	-2%	0%	nt	3%	nt	2%
CC(=O)Nc1cc(C(=O)c2ccccc2)ccc1N1CCOCC1	1%	2%	-10%	-2%	4%	1%
Cc1ccc(S(=O)(=O)c2cn(CC(=O)Nc3ccc4c(c3)OCO4)c3ccc(F)cc3c2=O)cc1	nt	3%	2%	nt	nt	nt
O=[N+]([O-])c1ccc(CSc2nnc(SCc3ccccc3)s2)cc1	-2%	1%	-6%	1%	0%	2%
COc1cccc(CC(=O)Nc2nc3ccccc3[nH]2)c1	0%	0%	0%	1%	0%	1%[1.84 µM]
O=C(OCC(=O)N1CCOCC1)c1ccc2ccccc2c1O	3.2µM*	17µM*	nt	?	nt	4µM*
CCCc1ccc(OCc2ccc(C(=O)NN)o2)c(OC)c1	2.2µM*	-16%	nt	12%	nt	?
Cc1cc(/C=N/NC(=O)c2nn(C)cc2Cl)c(C)n1-c1cccc(Br)c1	-2%	24µM*	-20%	4%	9%	-5%
COc1cc(NC(=O)CCc2c(C)nc3c(c(C)nn3-c3ccccc3)c2C)cc(OC)c1OC	nt	0%	1%	nt	nt	nt
O=c1c(N2CCCCC2)coc2ccccc12	22%	?	nt	?	-7%	28%
CCOc1ccc(N2C(=O)CCC2=O)cc1	-4%	6%	1%	2%	2%	-5%
Cc1cc(C(=O)N/N=C/c2ccc([N+](=O)[O-])cc2)c(C)o1	11%	27µM*	3%	7%	-19%	11%
COC(=O)c1oc2ccc(Br)cc2c1-n1cccc1	-3%	2%	-5%	-5%	-5%	-1%
SMILES	NPC1 promoter act	FLuc modulator	SMN2 splice up	ELG1 genotox	Luc counter	Rab9 promoter act
Nc1nc(-c2ccccc2)nc2sc3c(c12)CCCC3	2.2µM*	0.27µM*	3.2µM*	4.1µM*	-7%	1.8µM*
O=C(c1cc(Br)ccc1O)c1cc(Br)ccc1O	nt	nt	-7%[9.22 µM]	nt	-3%[7.66 µM]	nt
Cc1cc(O)c(C(=O)/C=C/c2ccccc2)c(=O)o1	2%	19µM*	nt	-3%	nt	0%
Nc1ccc(N=Nc2ccccc2)c(N)n1	26%	17µM*	?	?	0%	12%
O=C(Nc1ccccn1)c1ccc([N+](=O)[O-])cc1Cl	8%	?	5%	1%	2%	17%
COc1ccc(/C=C/C(=O)NCCOc2ccc(C)cc2)cc1	-1%	?	13%	1%	-2%	1%
COc1ccc2c(c1)c(/C=N/Nc1nc3ccccc3[nH]1)c(C)n2C	6%	9.5µM*	nt	4%	nt	0%
COc1ccc(C2C(=O)c3ccccc3C2=O)cc1	?	5.4µM*	4µM*!	?	?	?
CCCCN(CC)CCNC(=O)CCC(=O)Nc1ccc2nc(N3CCN(C)CC3)cc(C)c2c1	8%	-4%	-11%	6%	0%	-3%
CCc1ccc(C2=CC(c3c(F)cccc3Cl)n3c(nc4ccccc43)N2)cc1 (stereo unspecified)	nt	19µM*	nt	nt	nt	nt
COc1cc(SC)ccc1C(=O)Nc1cccc(C2OCCCO2)c1	3.5µM*	17µM*	nt	3%	nt	1.4µM*
COC(=O)c1sc(-c2ccccc2)cc1NC(=O)Nc1ccc(F)cc1	nt	-16%	-8%	nt	nt	nt
CCOc1ccc2c(c1)S/C(=C\c1cccs1)C(=O)N2	?	9.5µM*	nt	?	nt	?
CN(C(=O)Cn1cc(S(=O)(=O)N2CCN(c3ccccc3F)CC2)c2ccccc2c1=O)c1ccc(Cl)cc1	nt	6%	1%	nt	nt	nt
CSc1nsc(/C=C/Nc2ccc(C(=O)O)cc2)c1C#N	-4%	12µM*	3%	-7%	-4%	14%
O=C(COc1ccc(Cl)cc1Cl)NC(=O)NC1CCCC1	?	9.5µM*	nt	?	nt	?
CN(C)/C=C(\C#N)c1nc2ccccc2[nH]1	1%	?	13%	?	-3%	-2%
O=C(O)c1cc(N/N=C/C=C/c2ccccc2)ccc1Cl	0.4µM*	7.6µM*	10µM*	9.2µM*	2%	0.35µM*
CCCS(=O)(=O)N1CCC(N2CCN(Cc3ccc(F)cc3)C(=O)C2=O)CC1	nt	0%	nt	nt	nt	nt
Nc1cnc(Nc2ccc(Br)cc2)nc1N	22%	15µM*	nt	?	nt	?
Cc1nn(-c2ccccc2)c(Cl)c1/C=N/NC(=O)c1[nH]ncc1Br	0.32µM*	0.6µM*	nt	1.5µM*	nt	0.4µM*
Cc1cccc(C(=O)Oc2ccc(/C=N/NC(=O)c3ccccc3O)cc2)c1	17%	13µM*	5%[1.84 µM]	16%	-8%	27%
CC1CCc2c(sc3nc(CSc4ncn[nH]4)[nH]c(=O)c23)C1 (stereo unspecified)	12%	15µM*	nt	10%	nt	18%

Compound activity (PubChem BioAssay)
